Reference: the supplement of paper PMC8387472

Assays:
Experiment in all cases: fraction of edited reads among all mapped reads; higher = more Cas9 editing
Conditions in all cases: mESC; 2uM; 72 h treatment, harvest day 5
[1] = compound: CC(=O)O/N=C1\C(=O)N(Cc2cc(Cl)ccc2Cl)c2ccc(Cl)cc21
[2] = compound: CC(C)(C#N)c1ccc(N2C(=O)OCc3cnc4ccc(-c5cnc6ccccc6c5)cc4c32)cc1
[3] = compound: CCCCOc1c(C(=O)c2c(F)cc(C)cc2F)c[nH]c2nncc1-2
[4] = compound: CCN1CCN(CC(=O)Nc2ccc(-c3cccc4c(=O)cc(N5CCOCC5)oc34)c3sc4ccccc4c23)CC1
[5] = compound: CCc1c2c(nc3ccc(OC(=O)N4CCC(N5CCCCC5)CC4)cc13)-c1cc3c(c(=O)n1C2)COC(=O)[C@]3(O)CC [Irinotecan HCl Trihydrate]
[6] = compound: CCn1c(=O)c(-c2ccc(Cl)cc2Cl)cc2cnc(Nc3ccc(N4CCNCC4)c(F)c3)nc21
[7] = compound: CNc1ccc([N+](=O)[O-])c(Nc2ccc3[nH]ncc3c2)n1
[8] = compound: CO[C@H]1/C=C/O[C@@]2(C)Oc3c(C)c(O)c4c(O)c(c(/C=N/N5CCN(C6CCCC6)CC5)c(O)c4c3C2=O)NC(=O)/C(C)=C\C=C\[C@H](C)[C@H](O)[C@@H](C)[C@@H](O)[C@@H](C)[C@H](OC(C)=O)[C@@H]1C [Rifapentine]
[9] = compound: COc1ccccc1-c1cc(Nc2cccc(CS(N)(=O)=O)c2)ncn1
[10] = compound: C[C@@H]1CN(CC(=O)Nc2ccc3c(c2)Cc2cccc(-c4cc(=O)cc(N5CCOCC5)o4)c2S3)C[C@H](C)O1
[11] = compound: Cc1cc(C)nc(SCC(=O)Nc2ncc(Cc3cccc4ccccc34)s2)n1
[12] = compound: Cc1ccc(C(=O)NCCCCCC(=O)Nc2ccccc2N)cc1
[13] = compound: Cc1cccc(CC(=O)N2CCc3c2ccc(-c2cn(C)c4ncnc(N)c24)c3F)n1
[14] = compound: NC(=O)c1ccc2nc(-c3ccc(Oc4ccc(Cl)cc4)cc3)[nH]c2c1 [Chk 2 inhibitor II (BML-277)]
[15] = compound: Nc1cc(F)ccc1NC(=O)c1ccc(CNC(=O)/C=C/c2cccnc2)cc1 [Tucidinostat (Chidamide)]
[16] = compound: Nc1nc2[nH]cc(CCc3ccc(C(=O)N[C@@H](CCC(=O)O)C(=O)O)cc3)c2c(=O)[nH]1 [Pemetrexed]
[17] = compound: Nc1ncnc2c1c(-c1cnc3[nH]ccc3c1)nn2C1CCCC1
[18] = compound: O=C(c1cccc(Cl)c1F)N1CCN(Cc2cccc(Nc3nccs3)n2)CC1
[19] = compound: O=C1Cc2c([nH]c3ccc(Br)cc23)-c2ccccc2N1 [Kenpaullone]
[20] = compound: O=c1c(-c2ccc(O)cc2)coc2cc(O)cc(O)c12 [Genistein]

Row | Target | fraction of edited reads among all mapped reads [1] | fraction of edited reads among all mapped reads [2] | fraction of edited reads among all mapped reads [3] | fraction of edited reads among all mapped reads [4] | fraction of edited reads among all mapped reads [5] | fraction of edited reads among all mapped reads [6] | fraction of edited reads among all mapped reads [7] | fraction of edited reads among all mapped reads [8] | fraction of edited reads among all mapped reads [9] | fraction of edited reads among all mapped reads [10] | fraction of edited reads among all mapped reads [11] | fraction of edited reads among all mapped reads [12] | fraction of edited reads among all mapped reads [13] | fraction of edited reads among all mapped reads [14] | fraction of edited reads among all mapped reads [15] | fraction of edited reads among all mapped reads [16] | fraction of edited reads among all mapped reads [17] | fraction of edited reads among all mapped reads [18] | fraction of edited reads among all mapped reads [19] | fraction of edited reads among all mapped reads [20]
1 | 42.0 (DMSO control at this site: 1-bp insertion 0.145, MH deletion 0.655, edited 0.132) GGGCTAAACCTATGAGCACAGTAGAACTAAGGGTGGGTGGTGTAGCTAAAGAACTTGACCA | 0.151 | 0.153 | 0.161 | 0.0618 | 0.191 | 0.139 | 0.184 | 0.27 | 0.187 | 0.0909 | 0.241 | 0.15 | 0.193 | 0.167 | 0.115 | 0.127 | 0.135 | 0.107 | 0.251 | 0.18
2 | 39.0 (DMSO control at this site: 1-bp insertion 0.328, MH deletion 0.371, edited 0.204) CTGCACAGTCACTTAGGATAGGAGAAGATGATGTATAGGGTTTAGTGGGAGATGTTGCAAG | 0.191 | 0.182 | 0.214 | 0.0792 | 0.252 | 0.192 | 0.223 | 0.335 | 0.248 | 0.191 | 0.3 | 0.189 | 0.29 | 0.229 | 0.184 | 0.177 | 0.196 | 0.141 | 0.328 | 0.231
3 | 4.0 (DMSO control at this site: 1-bp insertion 0.146, MH deletion 0.523, edited 0.125) ACGCCTTAGTGCACGAGTGACGGGATAATGTGGTCTCAGGTAATTGATAGGCTTCCAACTT | 0.157 | 0.149 | 0.155 | 0.0719 | 0.194 | 0.136 | 0.182 | 0.243 | 0.188 | 0.0881 | 0.237 | 0.155 | 0.209 | 0.166 | 0.13 | 0.16 | 0.15 | 0.0959 | 0.306 | 0.175
4 | 3.0 (DMSO control at this site: 1-bp insertion 0.109, MH deletion 0.149, edited 0.09) TGCTAGCGCCCCCACAAAGCGGACCAGCCAGCACTATAGGGAATAAGGCCAACTTGCACCC | 0.101 | 0.0887 | 0.115 | 0.0444 | 0.124 | 0.099 | 0.103 | 0.178 | 0.123 | 0.0619 | 0.162 | 0.0928 | 0.145 | 0.126 | 0.0815 | 0.12 | 0.0841 | 0.0816 | 0.193 | 0.13
5 | 16.0 (DMSO control at this site: 1-bp insertion 0.172, MH deletion 0.29, edited 0.05) CGGACTGCACACATGGGTAGGATCGTGCACGCGAGGTAGGATCGTGCACGCGAAGTTATTC | 0.0491 | 0.0603 | 0.0612 | 0.0319 | 0.079 | 0.0596 | 0.0609 | 0.0951 | 0.076 | 0.0437 | 0.0974 | 0.052 | 0.0804 | 0.0597 | 0.0541 | 0.0594 | 0.0586 | 0.043 | 0.128 | 0.0716
6 | 31.0 (DMSO control at this site: 1-bp insertion 0.315, MH deletion 0.329, edited 0.026) ACCTCCACAGGCTGGGTGGCCCGGAGGCTGGGCGGCCCGGAGGCTGGGCTGGGCGAGTATC | 0.0285 | 0.0243 | 0.0286 | 0.0119 | 0.0428 | 0.0286 | 0.0363 | 0.0504 | 0.0355 |  | 0.0451 | 0.0289 |  |  | 0.0207 | 0.0406 | 0.0296 | 0.0243 | 0.0456 | 0.026
7 | 34.0 (DMSO control at this site: 1-bp insertion 0.184, MH deletion 0.385, edited 0.103) ATTATAGGACCCTGAGGGAGCAGAGATGTGGGAATGGGGGCCGAGCCAATTGTGATGTAAG | 0.119 | 0.107 | 0.0942 | 0.0488 | 0.159 | 0.0937 | 0.114 | 0.157 | 0.129 | 0.0719 | 0.159 | 0.112 | 0.134 | 0.113 | 0.104 | 0.0912 | 0.0944 | 0.0799 | 0.18 | 0.112
8 | 1.0 (DMSO control at this site: 1-bp insertion 0.521, MH deletion 0.323, edited 0.141) GTGTCACAGTGCACGAGTGACGGGATAATGTGCTGACAGGTAATTGATAGGCTTCCAACTT | 0.144 | 0.154 | 0.163 | 0.0521 | 0.194 | 0.145 | 0.207 | 0.256 | 0.203 | 0.152 | 0.243 | 0.141 | 0.218 | 0.174 | 0.14 | 0.132 | 0.176 | 0.112 | 0.33 | 0.159
9 | 47.0 (DMSO control at this site: 1-bp insertion 0.095, MH deletion 0.585, edited 0.118) GAGTGGTCCCGAGCCAGGAACTGTGTGTGTTGCAGGGGGGCAGTAACTCCCCAACTCCCTC | 0.124 | 0.13 | 0.135 | 0.0496 | 0.156 | 0.121 | 0.151 | 0.198 | 0.151 | 0.0862 | 0.199 | 0.123 | 0.171 | 0.143 | 0.0948 | 0.12 | 0.129 | 0.0848 | 0.244 | 0.148
10 | 15.0 GCGCCTCCAATGACCCAGTGGGATCCTACTCCATAATGGGATCCTGGGGATTCCTCGCTCC | 0.105 | 0.0725 |  |  |  |  |  | 0.107 |  |  | 0.136 | 0.0776 |  |  | 0.0802 |  |  |  |  | 0.132
11 | 2.0 (DMSO control at this site: 1-bp insertion 0.364, MH deletion 0.356, edited 0.125) GGTGCCCCCGAGACCTACGCGAACCGAAATCGATGTCCGGTGCGCAAGCAGGGCTGGCGTC | 0.141 | 0.129 | 0.143 | 0.0564 | 0.191 | 0.14 | 0.176 | 0.228 | 0.172 | 0.121 | 0.231 | 0.128 | 0.18 | 0.147 | 0.115 | 0.129 | 0.137 | 0.102 | 0.286 | 0.169
12 | 27.0 CCAGAATTAGAACATATCATCTGGACCCTTTTCCATCTGGACCCTTTTCCAGCACACCCTG | 0.0506 | 0.055 | 0.0501 |  | 0.0605 |  | 0.0612 | 0.0829 | 0.0745 |  | 0.0968 | 0.0456 |  |  | 0.0322 |  | 0.0403 |  | 0.141 | 0.0708
13 | 32.0 (DMSO control at this site: 1-bp insertion 0.03, MH deletion 0.85, edited 0.898) AGAAGTCCAGGATCAGGGGGACTGGGGTCGGGAGGGTGGGGCAGGAAGGAAGCCAGAATCA | 0.893 | 0.917 | 0.893 | 0.793 | 0.944 | 0.929 | 0.921 | 0.946 | 0.934 | 0.841 | 0.946 | 0.904 | 0.925 | 0.917 | 0.9 | 0.87 | 0.891 | 0.849 | 0.951 | 0.923
14 | 18.0 (DMSO control at this site: 1-bp insertion 0.114, MH deletion 0.789, edited 0.094) GCGCAAGTGCATAAGTTTTTCTTAAGGCGTGCCTTTAAGGCGTGCCTTTGTCGGTCCTGGA | 0.103 | 0.109 | 0.105 | 0.064 | 0.111 | 0.0889 | 0.116 | 0.175 | 0.122 | 0.0564 | 0.155 | 0.0986 | 0.121 | 0.106 | 0.0855 | 0.0951 | 0.0956 | 0.0736 | 0.162 | 0.131
15 | 21.0 CGATTGAGAGTCAAACGGGCCAGAAAACTCCGGGAACGGGCCAGAAAACTCCGGGGCATGG | 0.124 | 0.106 | 0.132 | 0.0441 | 0.152 |  | 0.141 | 0.199 | 0.144 | 0.046 | 0.198 | 0.121 |  | 0.14 | 0.116 | 0.124 | 0.103 |  | 0.273 | 0.136
16 | 28.0 (DMSO control at this site: 1-bp insertion 0.035, MH deletion 0.77, edited 0.142) TGGTTCTTCCTTTGTAGAGAGTGTTCATCTGGGAATCTGGGACTTGGATGAGACAATCATT | 0.171 | 0.174 | 0.171 | 0.0787 | 0.217 | 0.16 | 0.181 | 0.291 | 0.196 | 0.0747 | 0.267 | 0.152 | 0.212 | 0.19 | 0.126 | 0.14 | 0.153 | 0.11 | 0.297 | 0.198
17 | 44.0 (DMSO control at this site: 1-bp insertion 0.181, MH deletion 0.512, edited 0.123) ACACATACCTTCTTCGAGGCAGCCAGCATGATGAGACAGGTCTCCCACAAACACATCGTGT | 0.149 | 0.14 | 0.157 | 0.0618 | 0.202 | 0.138 | 0.17 | 0.251 | 0.195 | 0.111 | 0.232 | 0.141 | 0.191 | 0.167 | 0.124 | 0.138 | 0.124 | 0.11 | 0.265 | 0.167
18 | 25.0 (DMSO control at this site: 1-bp insertion 0.017, MH deletion 0.774, edited 0.143) GGGCCTGAATGGTGTGGACATCTACTCGCTGGTGAGCTGGTGACTGAAAACATTCAGTGGC | 0.18 | 0.183 | 0.184 | 0.0836 | 0.211 | 0.167 | 0.199 | 0.306 | 0.205 | 0.0682 | 0.278 | 0.159 | 0.228 | 0.194 | 0.14 | 0.16 | 0.15 | 0.109 | 0.31 | 0.203
19 | 22.0 (DMSO control at this site: 1-bp insertion 0.573, MH deletion 0.229, edited 0.045) CTGATGGTTGAAGGATTTAGCCGGGGTCCTAGACGCCGGGGTCCTAGACGAAAGGGCCACG | 0.0447 | 0.0542 | 0.0455 | 0.0167 | 0.0664 | 0.0371 | 0.0513 | 0.0926 | 0.0709 | 0.0389 | 0.0884 | 0.0476 | 0.0695 | 0.0586 | 0.0454 | 0.056 |  | 0.0278 | 0.117 | 0.0556
